ELG1 repair inh: blocks ELG1-dependent DNA repair in HEK293T cells; HEK293T ELG1-luciferase reporter, luminescence, 16 h; DNA damage induced by 5-fluorouridine; Potency, µM (series often up to 46.1 µM), usual class: inhibitors; 2.3% of 330,000 active; AID 504467; note: nearly all actives have a fitted effect of over 55% in size
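Step one: seed 2,000 cells per well. Step two: pin-transfer compound or DMSO alongside 5-fluorouridine. Step three: incubate 16 hr, 37 °C, 5% CO2. Step four: add ONE-Glo, wait 30 min, read luminescence.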
HT1080 IDH1KD tx: kills HT-1080 cells with IDH1 knockdown | 2% of 360,000 active | HT-1080 IDH1 knockdown viability, ATP luminescence, 48 h | Potency, µM (highest dose often 46.1 µM), most hits filed as cytotoxic | AID 686971
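After a 2 h attachment period, IDH1KD HT-1080 cells took pin-transferred compound for 48 h at 37 °C; ATP-based luminescence after 10 min room-temperature reagent incubation reported viability.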
HT1080NT lethal: kills 2HG-producing HT-1080-NT fibrosarcoma cells; Potency, µM (highest dose often 46.1 µM), most hits filed as cytotoxic; 1.6% of 360,000 active; AID 686970; HT-1080-NT fibrosarcoma viability, CellTiter-Glo ATP luminescence, 48 h;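 note: NT is the 2HG producing partner of a matched IDH1 knockdown line; nearly all actives have a fitted effect of over 55% in size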
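A 48-hour cytotoxicity screen used HT-1080-NT cells plated 2 hours before compound delivery. ATP-based CellTiter-Glo luminescence measured viability, normalized to DMSO and no-cell controls.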
TDP1 cell CPT: growth inhibition of DT40 Tdp1-/-;hTDP1 cells with camptothecin (screen for TDP1 inhibitors) | chicken DT40 Tdp1-/-;hTDP1 cells + 20 nM CPT, ATP luminescence, 48 h | Potency, µM (titrated, usually from 46.2 µM), most hits filed as inhibitors | 12% of 420,000 active | AID 686979; note: nearly all actives have a fitted effect of over 55% in size
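Chicken DT40 Tdp1-/- cells complemented with human TDP1, 400 cells/well, exposed to compounds plus 20 nM camptothecin for at least 48 h at 37 C; viability read as ATP content by CellTiter-Glo luminescence.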
DT40 TDP1 no CPT: qHTS for Inhibitors of human tyrosyl-DNA phosphodiesterase 1 (TDP1): qHTS in cells in absence of CPT | DT40 Tdp1-/- hTDP1 cells, no CPT, ATP luminescence, 48 h | Potency, µM (doses to about 46.2 µM), hits mostly inhibitors | 15% of 420,000 active | AID 686978, 2013; note: nearly all actives have a fitted effect of over 55% in size
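DT40 Tdp1-/-;hTDP1 cells, no CPT (DMSO vehicle only), 400 cells/well; compounds pin-transferred; ≥48 hr, 37 °C; CellTiter-Glo 30 min RT dark, luminescence read.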
IL1B secr inh: inflammasome signaling inhibition, IL-1 beta readout; 4.7% of 360,000 active; activity change, % at 57.5 µM; AID 743279; THP-1 LPS/ATP IL-1B secretion, AlphaLISA, 16 h; stronger effect = lower value; in the data active = activity change below about -50%; inconclusive = mostly about -30% to -49%
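THP-1 cells pretreated 1 hr with compounds (up to 57.5 uM final), then stimulated with LPS (250 ng/mL final) plus ATP (1.25 mM final); secreted IL-1B measured by AlphaLISA after 16 hr, decreased signal indicating inhibition.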
A number is an active result; i = inactive; ? = inconclusive; nt = no result shown; [ ] = another dose, or the depositor's remark. Most compounds without a hit are left out; they make up all but 19% or so of the library. Unless noted, calls come from the whole dose curve; as a rule, active = well fitted curve in the direction sought with a large enough effect; inconclusive = small, poorly fitted or top-dose-only effect, or another doubt; inactive = no such curve, though single readings can be large; an effect the other way counts as inactive or inconclusive.

SMILES	ELG1 repair inh	HT1080 IDH1KD tx	HT1080NT lethal	TDP1 cell CPT	DT40 TDP1 no CPT	IL1B secr inh
COc1ccc(/C=C/c2c([N+](=O)[O-])c(=O)n(C)c(=O)n2C)c(OC)c1OC	i	i	i	i	?	-58
COc1ccc(Nc2nc(OC)nc(OC)n2)cc1	?	i	i	i	i	i
COc1cc(OC)cc(C(=O)N[C@H](C(=O)OCC(=O)Nc2ccc3c(c2)OCO3)C(C)C)c1	?	i	i	i	i	i
COC(=O)c1cc(Nc2nc3ccccc3nc2NS(=O)(=O)c2ccc(C)cc2)ccc1Cl	nt	nt	nt	18.4µM	6.51µM	nt
O=C(Nc1ccc(N2CCCCC2)c(Cl)c1)c1ccc(N2CCOCC2)c([N+](=O)[O-])c1	i	i	i	18µM	13µM	i
COc1ccc2c(=O)c(-c3nc(C)cs3)coc2c1	?	i	i	i	i	i
O=C(Nc1nc(-c2ccncc2)cs1)C1c2ccccc2Oc2ccccc21	i	i	i	21µM	13µM	i
O=C(NNc1nc(-c2ccccc2)cs1)c1cccs1	i	?	?	?	23.1µM	i
COc1cc2oc3ccccc3c(=O)c2cc1OC	?	i	i	?	?	-51
CC1=NN(C(=O)CSCc2ccccc2)C(O)(c2ccccc2)C1 (stereo not given)	?	i	i	i	i	i
Cc1cccc(C)c1-n1nnnc1C1(C)CCC(=O)N1CCCN1CCOCC1 (stereo not given)	nt	i	i	i	i	i
COc1ccc(-c2csc3ncnc(Nc4cc(OC)cc(OC)c4)c23)cc1	nt	nt	nt	?	16µM	nt
COc1cc2c3nnc(-c4ccccc4)c-3cn(Cc3ccc(F)cc3)c2cc1OC	i	20.6µM	18.4µM	8.2µM	14.6µM	-192.1
O=S(=O)(c1cc(-c2nc3ccccc3s2)ccc1Cl)N1CCOCC1	i	nt	nt	nt	nt	nt
Nc1nc(SCC(=O)c2cccs2)n[nH]1	?	i	i	i	i	i
CC(C)NC(=S)N/N=C/c1cccs1	i	i	i	0.92µM	0.82µM	i
CN(C(=O)c1nn(C)c2c1CSc1ccccc1-2)c1ccccc1Cl	i	i	i	?	?	?
COc1cc(/C=N/NC(=O)CCn2c3ccccc3c3ccccc32)cc(OC)c1OC	18µM	i	i	?	i	i
CCOc1cc2[nH]c(=O)n(CCC(=O)N3CCN(c4ccccc4)CC3)c(=O)c2cc1OCC	nt	nt	nt	i	i	nt
NS(=O)(=O)c1cccc(NC(=O)COC(=O)c2cc(-c3ccc(Cl)cc3)nc3ccccc23)c1	?	?	i	?	?	?
COc1ccc(CN2CCC(C(=O)Nc3ccc(Oc4cccnc4)cc3)CC2)c(C)c1C	i	i	i	?	2.91µM	i
NC(CSC1(c2ccc(Cl)cc2)c2ccccc2-c2ccccc21)C(=O)O (stereo not given)	nt	i	i	?	i	i
COc1ccc(NC(=O)CN2C(=O)C(C)Oc3ccccc32)c(OC)c1 (stereo not given)	i	i	i	i	?	i
Cn1cnnc1SCC(=O)Nc1ccccc1Oc1ccccc1	i	i	i	i	i	i
Cc1cc(Br)ccc1NC(=O)CN(C)C(=O)c1cc(S(=O)(=O)N(C)C)ccc1N1CCCC1	i	i	i	i	?	i
SMILES	ELG1 repair inh	HT1080 IDH1KD tx	HT1080NT lethal	TDP1 cell CPT	DT40 TDP1 no CPT	IL1B secr inh
COc1ccc(O)c(C(=O)c2cnn(-c3ccc(Cl)cc3)c2)c1	i	i	i	i	i	i
Cc1onc(-c2ccccc2Cl)c1C(=O)Nc1cccc(-c2cn3cccnc3n2)c1	?	i	i	?	16µM	i
Cc1ccc(C(=O)N/C(=C\C=C\c2ccccc2)C(=O)NCc2ccco2)cc1	i	i	i	i	i	i
Cc1ccc(CC(=O)N2CCC(c3nc4c(nnn4Cc4ccccc4)c(=O)[nH]3)CC2)cc1	i	i	i	i	i	?
Cc1ccc(C(=O)Nc2ccccc2C(=O)N2CCOCC2)cc1[N+](=O)[O-]	i	?	i	i	i	i
c1cc2c(cc1-c1csc(NNC3=NCCCCC3)n1)OCCO2	?	i	i	3.3µM	4.6µM	-102
